Screens deposited in PubChem BioAssay by National Center for Advancing Translational Sciences (NCATS).
HepG2 tox: kills HepG2 cells in TGF-b inhibitor counter-screen. 0.76% of 410,000 active. AID 588856. HepG2 CAGA-GFP viability, ATP luminescence, 18 h. Potency, µM (titrated, usually from 46.1 µM), without a hit: at the top dose activity change, negative = cytotoxicity, most hits filed as cytotoxic; also: potency is read from the fitted curve at half-maximal effect
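CellTiter-Glo luminescence gave cytotoxicity after 18 hours at 37 degrees C. The cells were HepG2 CAGA-GFP in 1% FBS DMEM, stimulated with 500 pg/mL TGF-beta after compound addition. %Activity was normalised to no-cell wells (complete cell-killing) and DMSO (no toxicity), and curves were fitted and classified.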
TGFb SMAD3 inh: TGF-b pathway inhibition; HepG2 CAGA-GFP TGF-b/SMAD3 reporter, GFP fluorescence, 18 h; TGF-beta stimulated, 500 pg/mL final; Potency, µM (series often up to 46.1 µM), inactives show at the top dose activity, negative = inhibition, usual class: inhibitors; 1.2% of 410,000 active; also: potency is read from the fitted curve at half-maximal effect; % is scaled to controls: 0 for no effect and ±100 for the full control effect; nearly all actives have a fitted effect of over 65% in size
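TGF-beta reporter screen: HEPG2 CAGA-GFP, 1% FBS, 500 pg/mL TGF-beta final, 18 h; per-cell GFP summed per well; curves fitted and categorized by class.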
ATXN2 expr inh: inhibitors of ATXN2 expression; 0.72% of 360,000 active; HEK-293 ATXN2-luciferase reporter, luminescence, 24 h; Potency, µM (doses to about 57 µM), for the others: at the highest dose activity change, negative = inhibition, actives largely listed as inhibitors; also: potency is read from the fitted curve at half-maximal effect; % is scaled to controls: 0 for no effect and ±100 for the full control effect; nearly all actives have a fitted effect of over 55% in size
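ATXN2-luciferase reporter cells (luciferase flanked by upstream and downstream ATXN2 gene portions) were treated 24 h at 37 °C with compounds at up to 57 uM. SteadyGlo luminescence gave expression; GF-AFC fluorescence gave viability.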
HT1080NT lethal: kills 2HG-producing HT-1080-NT fibrosarcoma cells. HT-1080-NT fibrosarcoma viability, CellTiter-Glo ATP luminescence, 48 h. Potency, µM (doses to about 46.1 µM), inactives show top-dose activity, negative = less viability, most hits filed as cytotoxic. 1.6% of 360,000 active. AID 686970;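 also: NT is the 2HG producing partner of a matched IDH1 knockdown line; potency is read from the fitted curve at half-maximal effect; 0% = DMSO-treated cells and -100% = media-only wells without cells; nearly all actives have a fitted effect of over 55% in size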
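Compounds were tested in concentration-response format on HT-1080-NT cells for 48 hours at 37 degrees C. Cell viability came from CellTiter-Glo luminescence; curves were classified by r2, response magnitude and activity.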
HT1080 IDH1KD tx: toxicity to HT-1080 IDH1 knockdown cells (counter line) | HT-1080 IDH1 knockdown viability, ATP luminescence, 48 h | Potency, µM (top dose mostly 46.1 µM), without a hit: top-dose activity, negative = toxicity, hits mostly cytotoxic | 2% of 360,000 active | AID 686971;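 also: potency is read from the fitted curve at half-maximal effect; 0% = DMSO wells and -100% = cell-free medium wells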
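Knockdown cells (IDH1KD HT-1080) received compounds 2 h after plating at 750 cells/well and were kept 48 h at 37 °C in 5% FBS RPMI. A CellTiter-Glo luminescence read gave % activity for curve fitting.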
ATXN viability: viability counter-screen for ATXN expression inhibitors; S2 cells (HEK-293 line with an ATXN2-luciferase reporter) viability, CellTiter-Fluor protease fluorescence, 24 h; AID 651635; Potency, µM (top dose mostly 56.7 µM), most hits filed as cytotoxic; 0.49% of 400,000 active; also: potency is read from the fitted curve at half-maximal effect; nearly all actives have a fitted effect of over 40% in size
SKNSH spheroid: SK-N-SH 3D spheroid viability loss. AID 1347135. shares compounds with ATXN2 expr inh. Potency, µM (doses to about 30.7 µM), hits mostly inhibitors. 70% of 65 active. SK-N-SH 3D spheroid viability, PI/Hoechst imaging, 72 h
SJ-GBM2 3D tox: reduced viability of SJ-GBM2 3D spheroids, orthogonal test; 80% of 65 active; shares compounds with ATXN2 expr inh; SJ-GBM2 3D spheroid viability, PI/Hoechst imaging, 72 h; Potency, µM (titrated, usually from 30.7 µM), usual class: inhibitors
Daoy 3D tox: Daoy 3D spheroid viability loss; 50% of 65 active; AID 1347137; Potency, µM (series often up to 30.7 µM), actives largely listed as inhibitors; shares compounds with ATXN2 expr inh; Daoy 3D spheroid viability, PI/Hoechst imaging, 72 h
TC32 3D casp: TC32 spheroid caspase-3/7 activation, orthogonal screen | shares compounds with ATXN2 expr inh | Potency, µM (top dose mostly 30.7 µM), actives largely listed as inhibitors | 30% of 65 active | TC32 3D spheroids, caspase-3/7 fluorescence imaging, 24 h
TC32 spheroid: kills TC32 spheroids in orthogonal 3D test | Potency, µM (series often up to 30.7 µM), actives largely listed as inhibitors | TC32 3D spheroid viability, PI/Hoechst imaging, 72 h | shares compounds with ATXN2 expr inh | AID 1347139 | 60% of 65 active
MG63 spheroid: reduced viability of MG-63 (6-TG R) 3D spheroids, orthogonal test; shares compounds with ATXN2 expr inh; MG-63 (6-TG R) 3D spheroid viability, PI/Hoechst imaging, 72 h; Potency, µM (doses to about 30.7 µM), actives largely listed as inhibitors; 50% of 65 active
RD 3D tox: reduced viability of RD 3D spheroids, orthogonal test. AID 1347141. Potency, µM (highest dose often 30.7 µM), usual class: inhibitors. RD rhabdomyosarcoma 3D spheroid viability, PI/Hoechst imaging, 72 h. 50% of 65 active. shares compounds with ATXN2 expr inh
The depositor's hits bear a star; i = inactive; ? = inconclusive; . = no result given; ! = a repeat was not active. Hits are enriched below; roughly 3.8% of the tested compounds scored in any of these assays. Calls follow the shape of the dose curve; as a rule, active = well fitted curve in the direction sought with a large enough effect; inconclusive = small, poorly fitted or top-dose-only effect, or another doubt; inactive = no such curve, though single readings can be large; an effect the other way counts as inactive or inconclusive.

SMILES	HepG2 tox	TGFb SMAD3 inh	ATXN2 expr inh	HT1080NT lethal	HT1080 IDH1KD tx	ATXN viability	SKNSH spheroid	SJ-GBM2 3D tox	Daoy 3D tox	TC32 3D casp	TC32 spheroid	MG63 spheroid	RD 3D tox
CC(=O)[C@]1(O)Cc2c(O)c3c(c(O)c2[C@@H](O[C@H]2C[C@H](N)[C@H](O)[C@H](C)O2)C1)C(=O)c1ccccc1C3=O	-107%	28%	13µM*!	3.3µM*	0.33µM*	.	0.091µM*	0.16µM*	1.8µM*	7.2µM*	0.2µM*	1.1µM*	1.6µM*
CC(C)(C)C(=O)OCOP(=O)(COCCn1cnc2c(N)ncnc21)OCOC(=O)C(C)(C)C	.	.	3.5µM*!	.	.	i	5.1µM*	4.1µM*	?	i	2.6µM*	?	?
COc1ccc(-c2nc(N3CCOCC3)c3sc(CN(C)c4ncc(C(=O)NO)cn4)cc3n2)cn1	.	.	13%	.	.	.	5.1µM*	11µM*	5.1µM*	i	i	?	i
Cc1sc2ncnc(Sc3ccccc3C(=O)O)c2c1C	7%	9%	.	-2%	-3%	i	.	.	.	.	.	.	.
COc1cc([C@@H]2c3cc4c(cc3C(O[C@@H]3O[C@@H]5CO[C@@H](c6cccs6)OC5[C@H](O)[C@H]3O)C3COC(=O)[C@@H]32)OCO4)cc(OC)c1O (some centres not stated)	.	.	.	.	.	.	0.057µM*	0.032µM*	0.041µM*	?	0.016µM*	4.1µM*	5.7µM*
Cc1ccc(C(=O)N[C@@H](C)CN2C3=NC[C@H](C(C)C)N3C[C@H]2Cc2ccc(O)cc2)cc1Br	-35%	?	?	-26%	-30%	?	.	.	.	.	.	.	.
Nc1nc(Cl)nc2c1ncn2[C@@H]1O[C@H](CO)[C@@H](O)[C@@H]1F	.	.	1µM*	.	.	?	i	0.023µM*	?	i	5.1µM*	0.16µM*	?
COC(=O)c1ccccc1NC(=O)c1cnc2c(-c3cccc(C)c3)c(C)nn2c1C	1%	-17%	.	.	.	.	.	.	.	.	.	.	.
COc1cccc2c1C(=O)c1c(O)c3c(c(O)c1C2=O)C[C@@](O)(C(=O)CO)C[C@@H]3O[C@H]1C[C@H](N)[C@@H](O)[C@H](C)O1	-32%	3.2µM*	0.43µM*!	0.26µM*	0.52µM*	.	0.51µM*	0.91µM*	1.6µM*	1µM*	0.81µM*	5.1µM*	9.1µM*
COc1cccc(/C=C/C(=O)c2ccc(C)c([N+](=O)[O-])c2)c1	-39%	?	-6%	?	-24%	i	.	.	.	.	.	.	.
COc1cc([C@@H]2c3cc4c(cc3[C@@H](O[C@@H]3O[C@@H]5CO[C@@H](C)O[C@@H]5[C@H](O)[C@@H]3O)[C@H]3COC(=O)[C@H]23)OCO4)cc(OC)c1O	.	.	0.77µM*	.	.	.	0.57µM*	0.26µM*	0.46µM*	?	0.26µM*	?	?
COc1ccc(S(=O)(=O)Nc2cccnc2Nc2ccc(O)cc2)cc1	.	.	-15%	.	.	.	0.32µM*	0.23µM*	?	1µM*	0.57µM*	?	0.46µM*
Cc1cccc(OC(=O)c2cc(-c3ccc4c(c3)OCCO4)on2)c1	-13%	-16%	-2%	.	.	i	.	.	.	.	.	.	.
C(=Nc1ccc(/C=C/c2ccnc3ccccc23)cc1)c1ccc2c(c1)OCO2	-37%	0%	.	.	.	.	.	.	.	.	.	.	.
